Screening results (PubChem)
EBV gp42 block – Epstein-Barr virus gp42 inhibitors, primary screen, biochemical, uHTS, fluorescence polarization | Glycoprotein 42 (Epstein-Barr virus (strain AG876)), Q1HVG2 | Fluorescence polarization binding assay, mP read-out | inhibition, % (tested at 21.74 µM) | 220,000 tested, 0.42% active; in the data active = inhibition above about 50%
GLD-1 TGE inh – GLD-1/TGE RNA complex disruptors, primary screen, biochemical, fluorescence polarization; Female germline-specific tumor suppressor gld-1 (Caenorhabditis elegans), Q17339; purified GLD-1 + fluorescein TGE RNA; inhibition, % at 5.96 µM; 320,000 tested, 0.44% active;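 active = percent inhibition above a per-plate cutoff, the plate mean of test compounds plus 3 SD, cut at about 30% in these data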;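 note: 0% = DMSO wells with GLD-1 and probe and 100% = wells lacking GLD-1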
MEX-5 binding – MEX-5 zinc finger RNA-binding disruptors – biochemical, C. elegans, fluorescence polarization, MLPCN library, primary screen. MEX-5/FITC-TCR2 RNA binding; stronger effect = lower value. activity score (negative = inhibition of binding), % at 10 µM. 300,000 tested, 0.38% active;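 active = inhibition past about -25% in most replicates, and total fluorescence under double the plate's negative control median, limit read from the data; inconclusive = replicates evenly split on the limit, or fluorescence at least double controls; inactive = too little inhibition in most replicates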;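 note: 0% = DMSO and -100% = 5 µM competing unlabeled TCR2 RNA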
E coli Lon inh – inhibitors of E. coli Lon protease, primary screen, biochemical, fluorescence polarization; purified E. coli Lon protease; 360,000 tested, 0.42% active; inhibition, % at 7.94 µM; in the data active = inhibition above about 13%, passing the limit was not always enough;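 note: 0% = enzyme with probe and DMSO and 100% = no enzyme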
Target sequence (P0A9M0 whole entry, looked up): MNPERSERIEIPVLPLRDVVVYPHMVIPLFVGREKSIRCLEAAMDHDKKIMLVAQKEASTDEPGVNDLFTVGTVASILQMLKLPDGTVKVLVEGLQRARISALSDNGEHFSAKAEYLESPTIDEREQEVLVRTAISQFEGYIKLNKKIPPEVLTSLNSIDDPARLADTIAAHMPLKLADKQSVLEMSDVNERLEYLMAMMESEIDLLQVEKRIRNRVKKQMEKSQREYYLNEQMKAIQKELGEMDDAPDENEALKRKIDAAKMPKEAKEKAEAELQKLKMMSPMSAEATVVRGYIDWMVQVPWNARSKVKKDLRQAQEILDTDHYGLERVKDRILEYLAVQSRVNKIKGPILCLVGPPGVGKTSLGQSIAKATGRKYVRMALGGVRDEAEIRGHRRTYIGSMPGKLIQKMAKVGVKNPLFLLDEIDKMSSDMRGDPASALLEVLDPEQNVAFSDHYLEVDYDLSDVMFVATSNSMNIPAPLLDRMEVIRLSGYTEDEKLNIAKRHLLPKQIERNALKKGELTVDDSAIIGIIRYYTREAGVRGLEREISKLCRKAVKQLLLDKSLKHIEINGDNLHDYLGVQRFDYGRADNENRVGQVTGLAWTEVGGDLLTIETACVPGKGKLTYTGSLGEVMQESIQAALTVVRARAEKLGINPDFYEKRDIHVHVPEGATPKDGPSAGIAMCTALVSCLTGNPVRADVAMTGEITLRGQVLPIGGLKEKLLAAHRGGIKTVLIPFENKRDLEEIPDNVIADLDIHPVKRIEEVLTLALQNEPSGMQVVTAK
MCL1 BIM primary – inhibitors of MCL1 binding to BIM-BH3, primary screen, biochemical, fluorescence polarization; GST-MCL1 / FITC-Bim-BH3 fluorescence polarization; Induced myeloid leukemia cell differentiation protein Mcl-1 (Homo sapiens), Q07820; inhibition, % at 10.9 µM; 320,000 tested, 0.68% active; AID 2057, 2009;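 active = inhibition above the mean inhibition of all tested compounds plus 3 SD, set per campaign, cut at about 40% in these data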;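 note: 0% = DMSO wells and 100% = unlabeled Bim-BH3 peptide control; higher means more loss of mP so more displacement of Bim peptide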
Bcl-xL primary – inhibitors of human Bcl-xL, primary screen, biochemical, fluorescence polarization, HTS; Bcl-2-like protein 1 (Homo sapiens), Q07817; GST-Bcl-xL / FITC-Bim BH3 peptide fluorescence polarization; 320,000 tested, 0.7% active; inhibition, % at 10.9 µM;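 active = inhibition above the mean of all tested compounds plus 3 SD, cutoff set per campaign, cut at about 30% in these data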;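 note: 0% = DMSO wells and 100% = unlabeled Bim-BH3 peptide competitor; inhibitors lower millipolarization by displacing the labeled peptide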
eLon confirm – E. coli Lon protease inhibitor retest, confirmation, biochemical, fluorescence polarization | AID 602230, 2012 | shares compounds with E coli Lon inh | 1,400 tested, 31% active | purified E. coli Lon | inhibition, % at 7.94 µM; in the data active = inhibition above about 16%;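 note: 0% = enzyme with probe and DMSO and 100% = no enzyme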
* marks the source's active call; other numbers are inactive results; ? = inconclusive; · = no result shown; + = active, no number. An excerpt weighted towards active compounds, which were near 1.5% of everything screened.

SMILES | EBV gp42 block | GLD-1 TGE inh | MEX-5 binding | E coli Lon inh | MCL1 BIM primary | Bcl-xL primary | eLon confirm
CN(C)CCCNC(=S)Nc1ccc(Br)cc1 | 1.1 | 3.1 | 0.0 | -7.8 | -3.8 | 2.6 | ·
COc1ccc(NC2CCN(C3CC(=O)N(c4ccc(F)c(Cl)c4)C3=O)CC2)cc1 (centres undefined) | 5.1 | 2.8 | -2.6 | 17.1* | 4.0 | 2.9 | -2.8
CC(C)(CN1CCc2ccccc2C1)NS(=O)(=O)c1ccc(Cl)cc1 | -0.4 | -0.7 | 0.7 | 17.4* | 7.8 | 3.9 | 13.1
COC(=O)c1cc2c(s1)-c1cc(F)ccc1OC2 | 0.4 | 3.2 | -0.9 | 16.2* | 3.5 | 3.0 | -9.0
CCCCCCc1cc2cc(S(=O)(=O)c3ccc(F)c(Cl)c3)c(=O)oc2cc1O | -7.5 | 97.0* | 1.3 | 83.5* | 2.9 | 6.8 | -51.4
C=CCCC(=O)NC1CCCc2c1cnn2-c1ccccc1F (centres undefined) | · | 0.1 | -0.2 | 29.4* | 7.7 | 1.7 | 1.9
Cc1oc(-c2cccc(Cl)c2)nc1CS(=O)(=O)CC(=O)NC1CCCC1 | · | 10.4 | -0.9 | 1.0 | 1.8 | 3.7 | ·
C[C@H]1CN([C@@H](C)CO)C(=O)CCCn2nncc2CO[C@H]1CN(C)S(=O)(=O)c1cccc(F)c1 | · | · | · | 13.0* | · | · | -13.8
CCC(C)(C)NS(=O)(=O)c1cc(CN2C(=O)c3cccnc3C2=O)ccc1OC | · | -8.3 | 0.4 | -6.1 | 3.6 | 0.1 | ·
CC(C)(C)NC(=O)NC(=O)CN1CCc2ccccc21 | -6.6 | 0.9 | -2.5 | -9.8 | 3.7 | 1.6 | ·
CC1CCc2sc(C(=O)N(C)CC(=O)Nc3cccc(F)c3)cc2C1 (centres undefined) | · | 0.4 | 0.5 | 16.1* | -16.9 | -10.3 | -3.7
Nc1ccc2c(O)cc(S(=O)(=O)O)cc2c1 | · | · | · | 136.9* | · | · | 3.1
CN(Cc1ccccc1)C(=O)c1ccc2nc([C@H]3C[C@H](O)[C@@H](CO)O3)[nH]c2c1 | · | · | · | -1.4 | · | · | ·
N#CC1(Nc2ccc([N+](=O)[O-])cc2)CCCC1 | · | · | · | -2.8 | · | · | ·
N#Cc1ccc(CC(=O)c2ccccc2)[nH]c1=O | · | · | · | 24.8* | · | · | -97.7
CCOc1ccc(C(=O)CSc2nnc3ccccn23)cc1 | -2.3 | 6.7 | 1.1 | -0.5 | -6.0 | -1.7 | ·
Cc1cccc(NC(=O)c2ccc(S(=O)(=O)N3CCOCC3)cc2)n1 | -11.6 | 7.3 | 1.0 | 14.6 | 2.9 | -1.4 | ·
Cc1cc2oc(=O)cc(CN3CCN(C/C=C/c4ccccc4)CC3)c2cc1O | -17.6 | 3.4 | -1.4 | 22.5* | 3.7 | 4.0 | -37.3
N#CC1=C(N)C2=C(N3CCCCC3)CCCC2C1(C#N)C#N (centres undefined) | -18.5 | 18.1 | -44.0* | 24.0* | 34.9 | 25.4 | 0.1
CC1(C)CC(=O)C/C(=N/NC(=O)COc2ccc(Cl)cc2Cl)C1 | -5.2 | 22.9 | -1.4 | 25.5* | 15.1 | 5.4 | 6.8
N#Cc1ccc(CCc2ccccc2)[nH]c1=O | · | · | · | -13.7 | · | · | ·
CC/C(=C\C(=O)c1ccncc1)Nc1ccc(O)cc1 | -22.0 | 6.1 | 0.7 | 26.0* | 16.9 | 8.5 | -3.5
CCOc1ccccc1C(=O)NCCC(=O)O | -6.0 | 2.5 | 0.3 | 17.1* | -1.0 | 0.7 | -2.6
COc1ccccc1C(=O)NC(CCSC)C(=O)NCCCSc1ccccc1 (centres undefined) | · | -5.6 | 2.4 | 0.5 | 2.2 | 2.4 | ·
CNC(=O)c1cc(C(=O)c2ccc(C(F)(F)F)cc2)c[nH]1 | · | 0.9 | 2.4 | 1.3 | 5.4 | 3.1 | ·
SMILES | EBV gp42 block | GLD-1 TGE inh | MEX-5 binding | E coli Lon inh | MCL1 BIM primary | Bcl-xL primary | eLon confirm
Nc1cccc2c(O)cccc12 | · | -0.9 | 0.9 | 16.7 | 7.4 | 5.9 | ·
O=C(O)CC(SCC(=O)Nc1ccc(S(=O)(=O)N2CCCC2)cc1)C(=O)O (centres undefined) | -11.4 | 0.8 | -3.1 | 17.4* | 5.4 | 3.0 | 0.3
COc1ccc(C(=O)CCc2ccccc2)cc1 | · | -5.5 | -1.3 | -0.2 | 3.5 | 2.0 | ·
CCOc1ccc(NS(=O)(=O)c2ccc(C(=O)NCC(c3ccco3)N3CCCC3)cc2)cc1 (centres undefined) | · | 1.4 | · | -12.1 | -0.6 | -0.4 | ·
CCCCN1C(=O)c2cccc3cc(O)cc(c23)C1=O | · | 21.1 | 0.1 | 32.5* | 8.4 | 7.0 | 6.3
O=C(Cc1c(Cl)cccc1Cl)Nc1ccc(S(=O)(=O)Nc2ncccn2)cc1 | · | 2.0 | -2.0 | 18.7* | 1.2 | -0.2 | -151.8
CCOC(=O)N1CCN(c2ncc(C(F)(F)F)cc2Cl)CC1 | 0.7 | 9.9 | -1.0 | 3.3 | 3.7 | -2.5 | ·
COc1ccc(NC(=O)/C=C/c2cccc(C(F)(F)F)c2)cn1 | · | 9.2 | -3.7 | 0.6 | 4.4 | 9.5 | ·
Cc1cccc(NC2=C(NCCO)C(=O)c3ccccc3C2=O)c1 | -8.7 | 0.0 | -2.2 | -6.2 | 2.8 | 3.6 | ·
O=C(c1ccc(S(=O)(=O)c2ccccc2Cl)c([N+](=O)[O-])c1)N1CCCCCC1 | -4.1 | -2.7 | -1.0 | -9.1 | 10.7 | 8.8 | ·
COc1ccc(S(=O)(=O)Nc2ccc(F)cc2)cc1N(C)S(=O)(=O)c1ccc(Cl)cc1 | -23.7 | 2.1 | -0.4 | 16.1* | 5.2 | 7.4 | 41.0*
CC(=O)n1nc(-c2ccc(C)cc2)nc1NCc1ccco1 | 2.4 | · | 0.9 | 9.1 | · | · | ·
CCOC(=O)CC(=O)CSc1nc(CC)c(C)cc1C#N | -3.5 | -3.8 | -1.3 | 7.5 | -3.2 | -5.8 | ·
CCc1c2c(nc3ccc(OC(=O)N4CCC(N5CCCCC5)CC4)cc13)-c1cc3c(c(=O)n1C2)COC(=O)[C@]3(O)CC | · | 20.3 | -1.2 | 1.7 | -3.6 | -2.1 | ·
CC(NS(=O)(=O)c1ccccc1)C1CC2CCC1C2 (centres undefined) | · | 6.2 | -1.9 | 22.7* | 2.6 | -1.6 | -1.7
O=C(CCN1C(=O)C2C3C=CC(C3)C2C1=O)NC1CCCCC1 (centres undefined) | · | 7.7 | 0.3 | 20.2* | -2.0 | 1.9 | 5.8
O=C(Nc1ccc(F)cc1F)C1CCN(S(=O)(=O)c2cccnc2)CC1 | · | -1.5 | -0.9 | 0.8 | 2.5 | 5.3 | ·
C=CCN(c1nc(C)c(Br)c(OC)n1)S(=O)(=O)c1ccc(C)cc1 | · | 7.5 | 1.3 | 49.2* | 5.3 | 4.3 | 5.5
